# Unmarked numbers belong to inactive results. Activity calls are given as the source filed them. Cut-off read from the data, not from the text of the source: active = fold change permeability below about 0.7 or above about 1.3; inactive = in between.
# Assay: modulators of brain endothelial barrier permeability, primary screen, cell-based, FITC-avidin fluorescence, HTS (AID 1963498); note: test concentration not given here
# Settings: actives lie on both sides
row,SMILES,fold change permeability
1,COc1cc2nc(N(C)CCCNC(=O)C3CCCO3)nc(N)c2cc1OC (centres undefined),1
2,CCOC(=O)[C@@H](N)Cc1ccc(O)c(O)c1,0.9
3,NCCCCCCCCCCN,0.9
4,CCOC(=O)c1ccc(C#Cc2ccc3c(c2)C(C)(C)CCS3)nc1,2.1 (active)
5,CC(N)=O,0.9
6,C=CCN1CCc2c(cc(O)c(O)c2Br)[C@@H](c2ccccc2)C1,1
7,O=C(c1ccccc1)c1ccc2n1CCC2C(=O)O (centres undefined),2 (active)
8,C/C(=C\c1ccc(C(=O)O)cc1)c1ccc2c(c1)C(C)(C)CCC2(C)C,1.7 (active)
9,Oc1ccc2c(c1)CC[C@H](c1ccccc1)[C@@H]2c1ccc(OCCN2CCCC2)cc1,1.3 (active)
10,COc1cc(NS(C)(=O)=O)ccc1Nc1c2ccccc2nc2ccccc12,1.2
11,CSc1c(C)c(SC)n2ccncc12,1.3 (active)
12,O=C(c1cccc(-c2ccc(-c3cn(C(=O)N4CCCCC4c4ccccc4)nn3)cc2)c1)N1CCCCC1 (centres undefined),1.1
13,CO[C@H]1O[C@@H]2O[C@@]3(C)CC[C@H]4[C@H](C)CC[C@@H]([C@H]1C)[C@@]24OO3,0.8
14,CNC(=O)Oc1ccc2c(c1)[C@]1(C)CCN(C)[C@@H]1N2C,0.8
15,N[C@@H](CC(=O)N1CCN(C(c2ccc(F)cc2)c2ccc(F)cc2)CC1)C(=O)N1Cc2ccccc2C1,1.1
16,Cc1nc2n(c(=O)c1CCN1CCC(c3noc4cc(F)ccc34)CC1)CCCC2O (centres undefined),1
17,Nc1ncnc2c1c(-c1cccc(OCc3ccccc3)c1)cn2C1CC(CN2CCC2)C1 (centres undefined),1.1
18,C=C1C[C@H]2[C@@H]3CCC4=CC(=O)CC[C@@H]4[C@H]3CC[C@]2(C)[C@@]1(OC(C)=O)C(C)=O,1.1
19,Fc1cccc(/C=N\N=C/c2cccc(F)c2)c1,0.8
20,Cn1cnc([N+](=O)[O-])c1Sc1ncnc2nc[nH]c12,1.1

row,SMILES,fold change permeability
1,CCCOC(=O)c1c(-c2ccccc2)nc(CC)c(C(=O)SCC)c1CCC,1.5 (active)
2,O=C(O)CN(CCOCCOCCN(CC(=O)O)CC(=O)O)CC(=O)O,0.8
3,Cc1cc(C)nc(SCC(=O)Nc2ncc(Cc3cccc4ccccc34)s2)n1,1.4 (active)
4,N[C@@H](Cn1ccc(=O)c(O)c1)C(=O)O,1.8 (active)
5,CC(C[N+](C)(C)C)OC(N)=O (centres undefined),1
6,NC/C=C/C(=O)O,0.8
7,CCCCCCCC/C=C\CCCCCCCC(=O)O,0.9
8,Nc1nc(OCc2cc(Br)cs2)c2[nH]cnc2n1,1.5 (active)
9,CC(=O)N[C@@H](CS)C(=O)O,1.1
10,CCCCCCCCCCCCCCCCCCc1ccc(C(=O)/C=C/C(=O)O)cc1,1.2
11,CC(C(=O)O)c1ccc(CC2CCCC2=O)cc1 (centres undefined),1.5 (active)
12,CCCCCCN(CCCCCC)C(=O)Cc1c(-c2ccc(F)cc2)[nH]c2ccccc12,1.4 (active)
13,c1ccc(-c2cnn3cc(-c4ccc(OCCN5CCOCC5)cc4)cnc23)cc1,1.2
14,C[C@]12C=CC(=O)C=C1CC[C@H]1[C@@H]3C[C@@H](O)[C@](O)(C(=O)CO)[C@@]3(C)C[C@H](O)[C@@]12F,1.4 (active)
15,CC(C)(C)NCC(O)COc1nsnc1N1CCOCC1 (centres undefined),1.4 (active)
16,C=C(Cc1ccccc1Cl)C(=O)OCC,1
17,CC(C)C[C@H](NC(=O)[C@@H](O)[C@H](N)Cc1ccccc1)C(=O)O,1
18,CN1CCc2cc(Cl)c(O)cc2[C@@H](c2ccccc2)C1,0.9
19,c1ccc(C2CN3CCSC3=N2)cc1 (centres undefined),1
